Reference: PubChem BioAssay AID2685 (National Center for Advancing Translational Sciences (NCATS), 2010)
About 2,100 (0.66%) of roughly 320,000 compounds were called active. Inconclusive results (about 53%) are left out. Calls come from the whole dose curve; as a rule, active = well fitted inhibition curve with a large enough effect in the signal ratio, with a control signal flat (not every such curve was filed as active); inconclusive = small, poorly fitted or top-dose-only effect, or effect the other way, or a change in a side signal; inactive = flat fitted curve, though single readings scatter; the % refers to the signal ratio. The full list was thinned out, with actives kept by preference.

Assay: qHTS Assay for Lipid Storage Modulators in Drosophila S3 Cells;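 for cell number change: cells counted by Cell Tracker Red CMTPX staining in the red channel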; for lipid storage change, negative = inhibition: % is set by controls: 0 for no effect and ±100 for the full control effect
Conditions: BODIPY lipid droplet fluorescence, 18-24 h, cells fed with added oleic acid; cell number change: measured here: cell count max response; series mostly up to 46.1 µM; lipid storage change, negative = inhibition: at the top concentration
Procedure, shortened: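 Drosophila S3 cells got compounds at several concentrations plus oleic acid (400 uM solution). Laser-scanning cytometry with 488 nm excitation read lipid droplets at 500-530 nm and cells at 575-640 nm. Percent activity was relative to 20 uM Triacsin C.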
Potency is the fitted concentration of half-maximal effect.

Structure (SMILES)	lipid storage change, negative = inhibition	cell number change	outcome	Potency
Cc1cc(C)cc(C(=O)N2CCC3(CC2)NCCc2[nH]cnc23)c1	–	–	inactive	–
CCC(C(=O)Nc1cccnc1)n1c(=O)[nH]c2ccccc2c1=O (configuration not stated)	–	-16%	–	18.4 µM (active)
CC(C)Oc1cccc(C(=O)C2CCCN(C(=O)c3ccc4c(c3)OCO4)C2)c1 (configuration not stated)	-19.1% (inactive)	-14.4%	–	–
COc1ccc(CCNC(=O)CCCOc2cccc(C)c2C)cc1OC	–	-23.6%	–	6.51 µM (active)
NC(=O)C1CCN(C(=O)CSc2nc3ccccc3o2)CC1	–	–	inactive	–
O=C(Nc1ccc(-n2cc(Cl)cn2)cc1)c1ccncc1	-2.29% (inactive)	13%	–	–
COc1ccc(Nc2c3c(nc4ccc(C)cc24)CCC3)cc1	–	0.901%	–	20.6 µM (active)
CCCc1cc(=O)oc2cc(C)cc(OCC(=O)NCc3ccccn3)c12	–	6.85%	–	11.6 µM (active)
O=[N+]([O-])c1cccc(-c2ccc(C(=S)N3CCOCC3)o2)c1	-17.7% (inactive)	15.8%	–	–
NC1=NCc2ccccc21	–	-13%	–	18.4 µM (active)
COc1ccc(S(=O)(=O)NCC2CCCN(C(=O)C=C(C)C)C2)cc1 (configuration not stated)	0.395% (inactive)	-5.61%	–	–
COc1cc2c(cc1OC)C1O[C@](CCCCN3C(=O)c4ccccc4C3=O)(C2)Oc2c1c(=O)oc1ccc(F)cc21	16.8% [at 9.22 µM] (inactive)	-5.97%	–	–
CCOC(=O)CCc1c(C)nc2cc(-c3ccc(F)cc3)[nH]n2c1=O	-1.04% (inactive)	-12%	–	–
O=C(Nc1nc2ccc(F)cc2s1)c1ccc(N2CCCC2=O)cc1	-0.195% (inactive)	-14.4%	–	–
COc1ccc(C(C)=O)cc1CSc1nnc(Nc2ccccc2)s1	–	-8.23%	–	2.31 µM (active)
Cc1c(C(=O)Nc2ccc(OC(F)(F)F)cc2)sc2nc3n(c(=O)c12)CCC3	-11.7% (inactive)	2.69%	–	–
CCc1cccc(CC)c1NC(=O)COC(=O)CC1c2ccccc2CCN1S(=O)(=O)c1ccccc1 (configuration not stated)	-0.415% (inactive)	0.0752%	–	–
CCCN(c1ccccc1C(=O)O)S(=O)(=O)c1ccc2c(c1)n(C)c(=O)n2C	7.64% (inactive)	4.38%	–	–
CC(C)n1c(N2CCN(C(=O)NCc3ccccc3)CC2)nc2ccccc21	4.69% (inactive)	-4.04%	–	–
Nc1cc(OC(=O)c2c(F)cccc2Cl)nn1S(=O)(=O)c1ccccc1	–	-4.17%	–	0.517 µM (active)
Cc1oc(/N=C/c2cccc([N+](=O)[O-])c2)c(C#N)c1C	–	-19.3%	–	16.4 µM (active)

Structure (SMILES)	lipid storage change, negative = inhibition	cell number change	outcome	Potency
O=C(N/N=C/c1cccc(F)c1)c1csc2c1CCCC2	2.18% (inactive)	1.41%	–	–
O=C(O)c1cc2[nH]c3c(c2cc1Cl)CCCC3	–	-7.3%	–	4.11 µM (active)
CC(C)(C)C1CCc2c(sc(NC(=O)CSc3nnc(-c4ccccc4)o3)c2C#N)C1 (configuration not stated)	–	-0.658%	–	4.11 µM (active)
CC1=NN(C(N)=S)C(=O)C1N=Nc1ccccc1O (configuration not stated)	–	-20.1%	inactive	–
Cc1ccc(C)c(S(=O)(=O)Nc2ccc(C(=O)NCC(c3ccco3)N3CCCCC3)cc2)c1 (configuration not stated)	-6.69% (inactive)	16%	–	–
O=C(CCc1nc2ccccc2c(=O)[nH]1)OCc1cccc(C(F)(F)F)c1	-1.93% (inactive)	-19.1%	–	–
COc1ccc(S(=O)(=O)N(C)c2ccc(C(=O)N3CCC(C(N)=O)CC3)cc2)cc1	1.68% (inactive)	-14.8%	–	–
CCN=C1SC(CC(=O)NC(C)c2ccccc2)C(=O)N1CC (configuration not stated)	-3.35% (inactive)	8.53%	–	–
c1ccc(-c2cn3nc(-c4ccccc4)c(-c4ccccc4)nc3n2)cc1	–	19.6%	inactive	–
COc1ccccc1C1(CC(=O)Nc2nccs2)CCOC(C(C)C)C1 (configuration not stated)	-11.8% (inactive)	–	–	–
O=C(c1ccccc1)c1nc2c(n1O)CCCCC2	–	–	inactive	–
CCc1cc(=O)oc2c(C)c(OC(C)C(=O)N3CCC[C@@H]3C(=O)O)ccc12 (some centres not stated)	-7.03% (inactive)	15.4%	–	–
C=CCN(C(=O)c1csnn1)C(C(=O)NC1CCCC1)c1ccc(Cl)cc1 (configuration not stated)	–	-41%	inactive	–
COc1cccc(OC)c1C(=O)NC(C)c1ccccc1 (configuration not stated)	2.45% (inactive)	0.137%	–	–
NC(=O)N/N=C/C=C/c1ccccc1	-3.42% (inactive)	-8.08%	–	–
CSC1=NCCN1S(=O)(=O)c1ccc2ccccc2c1	3.31% (inactive)	1.31%	–	–
C=CCNC(=S)NNC(=O)C(CCCC)CC(O)COCC(C)C (configuration not stated)	7.02% (inactive)	6.35%	–	–
CCN(CC)S(=O)(=O)c1ccc(N2CCCC2)c(NS(=O)(=O)c2ccc(OC)cc2)c1	1.12% (inactive)	10.1%	–	–
Oc1ccccc1Oc1ncc(Br)c(Cl)n1	12.3% (inactive)	10.9%	–	–
O=C(NCCS(=O)(=O)N1CCN(c2ccccc2)CC1)C1CC(=O)N(c2ccc(F)cc2)C1 (configuration not stated)	–	-3.13%	inactive	–
COc1ccc(S(=O)(=O)Nc2c(C)n(C)n(-c3ccccc3)c2=O)cc1Br	–	-3.28%	inactive	–

Structure (SMILES)	lipid storage change, negative = inhibition	cell number change	outcome	Potency
COc1cccc(-c2ccc3c(c2)S(=O)(=O)c2cccc(C(=O)O)c2C3=O)c1OC	–	–	–	0.651 µM (active)
C=CCC(NCc1ccco1)c1ccc(OC)c(OC)c1 (configuration not stated)	–	–	–	23.1 µM (active)
COC(=O)c1ccc(CNC(=O)CNC(=O)c2sc3ccccc3c2Cl)cc1	5.59% (inactive)	3.22%	–	–
COc1cccc(NC(C)(C)c2nnnn2-c2c(C)cccc2C)c1	-0.863% (inactive)	12.6%	–	–
O=C(CCCCCNC(=O)N1CCn2c1nc1ccccc12)NCc1ccccc1	7.61% (inactive)	11.3%	–	–
Cc1ccc2nc3c(c(Nc4ccccc4)c2c1)CCC3	3.77% (inactive)	–	–	–
CCOc1ccc(CC(C(N)=O)C(N)=O)cc1CN(C)C	8.24% (inactive)	-1.24%	–	–
COCC(=O)Nc1nnc(COc2ccc(Cl)cc2)s1	1.56% (inactive)	-17.4%	–	–
O=C(NNS(=O)(=O)c1ccccc1)c1cnn(-c2ccccc2)c1-n1cccc1	7.45% (inactive)	9.3%	–	–
Cc1ccc(C)c(OCc2nnc(SCC(=O)NCc3ccc4c(c3)OCO4)o2)c1	5.42% (inactive)	17.4%	–	–
O=C(Nc1ccc2ccccc2c1)c1ccc(Cl)cc1Cl	10.6% (inactive)	-1.02%	–	–
CCOc1ccc(NC(=O)CN2C(=O)C3CCCN3C2=O)cc1 (configuration not stated)	–	–	inactive	–
Cc1ccccc1N(CC(=O)NCc1ccco1)C(=O)CCC(=O)Nc1nccs1	20.4% (inactive)	7.88%	–	–
COc1cc2ccccc2cc1C(=O)NC(=S)Nc1ccc(C(=O)O)cc1	–	-28.9%	–	18.4 µM (active)
Cn1c(CC(=O)Nc2cccc(Cl)c2Cl)nnc1SCC(=O)NC1=NCCS1	19% (inactive)	10.7%	–	–
Cc1ccc(S(=O)(=O)N/N=C/c2ccc3nccnc3c2)cc1	9.08% (inactive)	-5.68%	–	–
O=S1(=O)CC/C(=N\O)c2ccccc21	5.13% (inactive)	0.644%	–	–
CCCCC[C@H](O)/C=C/[C@H]1C=CC(=O)[C@@H]1C/C=C\CCCC(=O)O	-2.66% (inactive)	10.2%	–	–
O=c1c2nnn(-c3ccc(Br)cc3)c2ncn1Cc1ccccn1	14.2% (inactive)	17.2%	–	–
O=C(N1CCCCC1)C12CC3CC(CC(C3)C1)C2	0.667% (inactive)	-0.102%	–	–
CNC(=O)/C(C#N)=C/c1c(F)cccc1Cl	–	-9.91%	–	10.3 µM (active)

Structure (SMILES)	lipid storage change, negative = inhibition	cell number change	outcome	Potency
Cc1ccc(S(=O)(=O)CCN2CCN(c3ccccn3)CC2)cc1	–	3.2%	inactive	–
COc1ccc(CC(=O)NCC2COc3ccccc3O2)cc1 (configuration not stated)	-7.76% (inactive)	0.718%	–	–
Cc1ccc(CNC(=O)Cc2nc3nc(C)cc(C)n3n2)cc1	-1.12% (inactive)	1.61%	–	–
Cc1cccc(Oc2ncnc(N)c2[N+](=O)[O-])c1C	-2.92% (inactive)	1.6%	–	–
Cn1cnc(S(=O)(=O)N2CCN(c3cccc(C(F)(F)F)c3)CC2)c1	–	3.98%	inactive	–
CCCNC(=O)CCCCn1c(=S)[nH]c2c([nH]c3ccc(OC)cc32)c1=O	-8.43% (inactive)	24.9%	–	–
CN(C(=O)COC(=O)c1ccc2c(c1)NC(=O)CS2)C1CCS(=O)(=O)C1 (configuration not stated)	7.52% (inactive)	4.6%	–	–
Cc1ccc(CSCC(=O)NCc2ccco2)cc1	-0.179% (inactive)	14.7%	–	–
Cc1ccc[n+](/C(=C\C(=C=[N-])C#N)C(=O)c2ccc(Cl)cc2)c1	6.04% (inactive)	18.6%	–	–
Cc1cccc(-c2ccc3ncnc(NCc4cc(C)cs4)c3c2)c1	-4.08% (inactive)	8.79%	–	–
COc1ccc(CNC(=O)CN(Cc2ccc(Cl)cc2)S(=O)(=O)c2ccccc2)cc1	–	26.1%	–	20.6 µM (active)
CCCC(=O)Nc1nc(C(=O)OCC)cs1	-10.7% (inactive)	-4.4%	–	–
CN(C)CCN(C(=O)c1ccc(C(=O)c2ccccc2)cc1)c1nc2cc3c(cc2s1)OCO3	18.9% (inactive)	29%	–	–
CC1CCC2(CC1)NC(=O)N(CC(=O)NC(=O)Nc1ccc3c(c1)OCCO3)C2=O (configuration not stated)	2.79% (inactive)	17.3%	–	–
CCn1c(=O)cc(SCC(=O)NCc2ccccn2)c2ccccc21	-9.58% (inactive)	–	–	–
CC(C)(C)C(=O)N1CCN(c2ccc(NC(=O)c3ccc4c(c3)OCCO4)cc2)CC1	–	-3.48%	–	16.4 µM (active)
Cc1ccc(NC(=O)CSc2nnc(N)s2)cc1S(=O)(=O)N1CCCCC1	–	-23.8%	inactive	–
Cc1cccc(C)c1NC(=O)CN(C)C(=O)c1cccc(-n2cccc2)c1	9.6% [at 0.0737 µM] (inactive)	–	–	–
